As usually defined, the inhibition is the drop in the measured response relative to a control, in per cent. What is called viability is a read-out of living cells in per cent, often relative to untreated cells. What is called remaining activity is the signal under treatment as a percentage of the control signal.

The target of experiment [1] is 6-phosphogluconate dehydrogenase, decarboxylating (Homo sapiens) (UniProt P52209). Put plainly: inhibition of human phosphogluconate dehydrogenase – biochemical, recombinant enzyme, NADPH absorbance, primary screen (AID 1159550;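 active means at least 20% inhibition of 6-phosphogluconate dehydrogenase activity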). The note with it: recombinant 6PGD, NADPH absorbance 341 nm; at 10 µM; stronger effect = higher value.
6-phosphogluconate dehydrogenase, decarboxylating (Homo sapiens), sequence (P52209 whole entry, looked up): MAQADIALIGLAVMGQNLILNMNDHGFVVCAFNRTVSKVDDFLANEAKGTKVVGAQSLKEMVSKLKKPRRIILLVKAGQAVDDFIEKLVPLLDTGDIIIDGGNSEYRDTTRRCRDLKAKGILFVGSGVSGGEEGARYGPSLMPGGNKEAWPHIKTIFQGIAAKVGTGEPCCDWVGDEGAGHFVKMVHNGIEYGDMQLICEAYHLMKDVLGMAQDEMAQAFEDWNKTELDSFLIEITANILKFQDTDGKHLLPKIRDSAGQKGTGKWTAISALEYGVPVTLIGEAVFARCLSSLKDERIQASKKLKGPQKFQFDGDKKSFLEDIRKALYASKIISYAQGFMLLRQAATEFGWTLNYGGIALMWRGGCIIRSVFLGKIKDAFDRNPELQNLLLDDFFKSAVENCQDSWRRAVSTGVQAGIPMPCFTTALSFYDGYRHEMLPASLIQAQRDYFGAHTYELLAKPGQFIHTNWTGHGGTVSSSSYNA
Experiment [2] deals with Aerobactin synthetase IucA (Klebsiella pneumoniae hvKP1). Put plainly: IucA enzyme inhibition, primary screen, biochemical, Spectrum library (AID 1346200).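 Further: 100% = wells without compound and 0% = wells lacking enzyme.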 The settings on record: malachite green pyrophosphate, A620, at 8 µM, stronger effect = lower value.
Experiment [3] is described as follows: blockers of polyQ-driven CASP3 activation – cell-based (AID 1583). The settings on record: polyglutamine-induced caspase-3 activation, cell assay; stronger effect = higher value;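 tested at 10 µM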.
Experiment [4] in a line: yeast 75Q aggregation reduction – 75Q-TubU reporter (AID 1593). The note with it: Yeast 75Q polyglutamine aggregation reporter.
Experiment [5] can be described thus: restoration of touch response, mutant HTT neurons – whole organism, C. elegans mechanosensory neurons, N-terminal huntingtin (AID 1599). The note with it: C. elegans polyQ-huntingtin mechanosensory neurons, stronger effect = higher value.
A short description of experiment [6]: blockers of cytochrome c efflux from mitochondria – biochemical, purified mitochondria (AID 1603).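 Further: mouse liver mitochondria challenged with calcium chloride; signal normalized to the plate average as 100%.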 The note with it: stronger effect = lower value.
Experiment [7] can be described thus: polyglutamine aggregate formation blockers (AID 1604). The note with it: polyglutamine-induced protein aggregation inhibition assay; stronger effect = higher value; tested at 2.5 µM.
Experiment [8] is described as follows: glutamate transport activators, MN-1 cells, MN-1 cell line (AID 1612).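 Further: tested at 1 µM final; 0% = mean of DMSO vehicle wells on each plate; positive means more glutamate uptake than control and negative means less.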 The settings on record: MN-1 motor neuron cells, stronger effect = higher value.
Experiment [9] is described as follows: GFP-Q80 aggregate reduction, neuronal-like cells, cell-based, NGF-treated PC12, GFPQ80 (AID 1614).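 Further: lower means fewer inclusions and 0 means no inclusions at all.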 The settings on record: PC12 NGF-treated GFP-polyQ80 inclusion reduction.
A short description of experiment [10]: 75Q-TubH aggregate inhibition, S. cerevisiae, yeast (AID 1616). The note with it: S. cerevisiae 75Q-TubH polyglutamine aggregation suppression; stronger effect = higher value.
The nature of experiment [11]: EMT-state selective cytotoxicity in co-culture – imaging, PC-3E GFP, TEM4-18 mCherry, primary screen (AID 1345086;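 active means compounds killing one labelled cell type while sparing the other, by normalised counts and ratio limits, not self-fluorescent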;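 on all read-outs here: cells exposed to compound for 72 h before imaging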;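 on red/green cell ratio (normalised): normalised mesenchymal count divided by normalised epithelial count so high means epithelial killing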). The settings on record: PC-3E GFP / TEM4-18 mCherry co-culture, imaging cell counts, at 1 µM; for red/green cell ratio (normalised): actives lie on both sides.
A short description of experiment [12]: viability loss with induced miR-34 in A549 – imaging, A549 dox-inducible miR-34, nuclei and caspase counts, primary screen (AID 1347080;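 active means compounds whose cell count with miR-34 switched on is under 0.7 times the count with it off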). The settings on record: A549 miR-34 inducible, Hoechst nuclei count, 48 h.
For experiment [13], the target named is NAD(+) hydrolase SARM1 (Homo sapiens) (UniProt Q6SZW1). Put plainly: blocking NAD cleavage by SARM1 SAM-TIR – cell lysate, NAD-Glo luminescence (AID 1508614;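 active means compound whose remaining NAD level is above about 45 nM, limit read from the data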). The settings on record: SAM-TIR HEK293T lysate NADase, at 1 µM, stronger effect = higher value.
NAD(+) hydrolase SARM1 (Homo sapiens), sequence (Q6SZW1 whole entry, looked up, the tested form may be a part): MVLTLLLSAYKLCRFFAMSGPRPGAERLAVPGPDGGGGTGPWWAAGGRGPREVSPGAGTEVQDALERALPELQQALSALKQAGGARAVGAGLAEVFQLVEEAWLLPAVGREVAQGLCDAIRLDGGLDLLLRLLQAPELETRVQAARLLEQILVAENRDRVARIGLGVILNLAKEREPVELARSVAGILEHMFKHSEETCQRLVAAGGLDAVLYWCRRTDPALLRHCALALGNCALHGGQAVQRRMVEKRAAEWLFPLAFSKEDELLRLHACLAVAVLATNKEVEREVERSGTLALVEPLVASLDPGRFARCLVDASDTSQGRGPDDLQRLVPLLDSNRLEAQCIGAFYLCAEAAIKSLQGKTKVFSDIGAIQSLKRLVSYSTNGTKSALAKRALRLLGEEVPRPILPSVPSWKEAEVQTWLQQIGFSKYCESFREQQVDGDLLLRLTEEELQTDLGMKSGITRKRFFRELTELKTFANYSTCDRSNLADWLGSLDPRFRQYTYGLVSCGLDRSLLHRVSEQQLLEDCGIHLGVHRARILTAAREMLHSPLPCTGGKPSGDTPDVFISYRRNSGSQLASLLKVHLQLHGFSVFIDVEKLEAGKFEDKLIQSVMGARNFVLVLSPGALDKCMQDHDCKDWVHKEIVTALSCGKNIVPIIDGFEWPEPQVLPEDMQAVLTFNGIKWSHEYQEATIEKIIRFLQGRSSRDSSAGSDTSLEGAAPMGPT
Experiment [14] deals with Mitogen-activated protein kinase 7 (Homo sapiens) (UniProt Q13164). Put plainly: Gal4-ERK5 driven luciferase induction – cell-based, HTS, primary screen (AID 1508626;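 active means luciferase signal above three times the same-plate solvent-only control wells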;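 further: luciferase driven by Gal4-ERK5 fusion binding five Gal4 sites before minimal TATA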). The settings on record: HeLa Gal4-ERK5 transactivation, 18 h, at 5 µM, stronger effect = higher value.
Mitogen-activated protein kinase 7 (Homo sapiens), sequence (Q13164 whole entry, looked up, the tested form may be a part): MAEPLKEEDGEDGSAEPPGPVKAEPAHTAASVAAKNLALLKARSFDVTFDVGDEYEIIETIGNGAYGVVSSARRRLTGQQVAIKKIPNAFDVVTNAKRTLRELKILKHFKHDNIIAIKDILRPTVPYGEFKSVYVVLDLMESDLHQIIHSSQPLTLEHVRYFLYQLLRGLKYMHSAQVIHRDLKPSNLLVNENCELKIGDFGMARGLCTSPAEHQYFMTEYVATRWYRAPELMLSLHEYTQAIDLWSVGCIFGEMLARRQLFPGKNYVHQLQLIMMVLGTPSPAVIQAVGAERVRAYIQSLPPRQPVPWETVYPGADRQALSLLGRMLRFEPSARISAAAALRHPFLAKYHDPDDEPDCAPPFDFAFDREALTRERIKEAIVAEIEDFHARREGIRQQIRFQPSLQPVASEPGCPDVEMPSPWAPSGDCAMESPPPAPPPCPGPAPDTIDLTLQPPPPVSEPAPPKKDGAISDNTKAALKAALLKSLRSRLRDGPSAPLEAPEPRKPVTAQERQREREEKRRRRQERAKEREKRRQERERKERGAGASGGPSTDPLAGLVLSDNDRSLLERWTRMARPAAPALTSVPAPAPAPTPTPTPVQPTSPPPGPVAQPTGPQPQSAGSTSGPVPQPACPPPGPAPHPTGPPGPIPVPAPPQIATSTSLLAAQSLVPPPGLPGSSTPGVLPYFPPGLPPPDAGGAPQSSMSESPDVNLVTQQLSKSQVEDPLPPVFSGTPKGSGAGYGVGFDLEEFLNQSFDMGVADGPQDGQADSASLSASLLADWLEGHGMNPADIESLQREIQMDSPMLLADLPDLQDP
The nature of experiment [15]: compounds altering circadian rhythm period length – cell-based, LOPAC library, luminescence reporter (AID 2774).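 Further: values are relative to mean of DMSO wells on each plate.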 The note with it: circadian reporter cells, at 7 µM, actives lie on both sides.
A short description of experiment [16]: P. berghei load reduction in hepatocytes – cell-based, HepG2, luciferase luminescence, HepG2 viability, primary screen (AID 624349; in the data active means parasite load remaining mostly below about 12%, no sharp cut-off; inactive means mostly above about 10%;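 further: 100% = mean of DMSO negative control wells on the same plate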). The note with it: P. berghei liver stage in HepG2, luciferase luminescence, concentration not given here; parasite load remaining: stronger effect = lower value; viability: measured here: HepG2 viability without parasites.
For experiment [17], the system named is Hepatitis C virus NS3 helicase. Put plainly: blockers of NS3h binding to ssDNA – biochemical, fluorescence polarization, LOPAC1280 library, primary screen (AID 687035; in the data active means inhibition above about 37%). The settings on record: Purified HCV NS3 helicase, Cy5-dT15 ssDNA binding fluorescence polarization; stronger effect = higher value; concentration not given here.
The nature of experiment [18]: compounds altering Cy5-DNA-NS3h complex signal – biochemical, LOPAC1280, artefact control for HCV NS3 helicase inhibitor project (AID 687037). The note with it: Cy5-DNA-NS3h complex fluorescence interference counterscreen. Background: The purpose of a counterscreen is to sort out artefacts and off-target activity.
Experiment [19] has as its system Aerobactin synthetase IucA (Klebsiella pneumoniae). Put plainly: inhibition of K. pneumoniae IucA enzyme – biochemical, Tocris library, absorbance (AID 1345561).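 Further: 100% = enzyme without compound and 0% = no enzyme.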 The note with it: purified IucA enzyme assay, absorbance (OD) read-out; stronger effect = lower value;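 tested at 8 µM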.
Experiment [20] has as its system Aerobactin synthetase IucA (Klebsiella pneumoniae, hypervirulent). Description: biochemical IucA inhibition screen of LOPAC library by absorbance (AID 1346212).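 Further: 100% = no compound wells and 0% = no enzyme wells.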 The note with it: IucA enzyme assay, absorbance (OD) readout; stronger effect = lower value;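 tested at 8 µM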.
A short description of experiment [21]: blockers of cellular phospholipid synthesis – cell-based, LOPAC library, screen 4, primary screen (AID 1347384). The settings on record: animal cells, phospholipid biosynthesis inhibition screen; at 10 µM.
Experiment [22] in a line: MELAS cybrid and Rieske KO viability enhancers – cell-based, MELAS cybrids, Rieske KO mouse fibroblasts, CellTiter-Glo, primary screen (AID 1508586;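 active means mean z-score across replicates of 1.96 or higher in either the MELAS or the Rieske mutant cell line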;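 further: z relative to plate mean and SD of compound and empty wells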). The note with it: low glucose. A general note: ATP-based viability assays read luminescence as a measure of living cells.
Experiment [23] is described as follows: galactose survival enhancers in mitochondrial complex I cybrids – cell-based, galactose medium, ATP luminescence, primary screen (AID 1645843;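 active means z-score of at least 1.8 in each of two replicates, scored against plate mean and spread of sample wells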;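 further: positive z means more ATP and so rescue of galactose-driven cybrid death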). The note with it: complex I mutant cybrid cells, 72 h, stronger effect = higher value.
[24] abbreviates: measured here: epithelial PC-3E GFP cell survival.
Setting [25] is: measured here: mesenchymal TEM4-18 mCherry cell survival.
The mark [26] stands for this setting: measured here: relative caspase fold change +Dox/-Dox.
Setting [27] is: measured here: total cells with miR-34 induction, stronger effect = lower value.
[28] abbreviates: measured here: total cells without miR-34 induction.

Where “and” joins values, the source holds several entries; their conditions need not be identical. Equal values may be shown once. For some of these results: Results with a measured potency or affinity are listed apart. Calls of active or inactive are those of the source. Unless noted, how the calls were made is not given here.

Regarding `COc1cc2c(cc1OC)[C@@H]1C(=O)c3ccc(O)c(CC=C(C)C)c3O[C@@H]1CO2`, the inhibition in [1] was -10.7% (inactive). In experiment [2], the activity remaining is 103% (inactive).
On to `C[C@@H]([C@H](O)c1ccccc1)N(C)C`, for which the inhibition in experiment [3] is -9.65%; in experiment [1], 4.3% (inactive). The compound further yielded a score in experiment [4] of 1.49. Besides, the rescue above control in experiment [5] is -3.5. Also, the cytochrome c release ratio in experiment [6] worked out at 0.95. Further, in experiment [7], the inhibition of aggregation is 81%. This compound also yielded a glutamate uptake change in [8] of 13.8%. Besides, the inclusion score in experiment [9] was determined as 2. In experiment [10], this compound displayed an aggregation suppression score of 1.19. The red/green cell ratio (normalised) in [11] was 0.91 (inactive). Besides, the normalised cell number in experiment [11] (setting [24]) was found to be 1.19; in experiment [11] (setting [25]), 1.09. The results for the fold change in [12] (stronger effect = lower value) and in [12] (setting [26]) were 0.94 (inactive) and 0.912, respectively. Further, the cell count in experiment [12] (setting [27]) turned out to be 8870; in [12] (setting [28]), 9440. The remaining NAD in experiment [13] is 10 nM (inactive). Further, the luciferase signal in experiment [14] is 108 AU (inactive).
Regarding `O=C1CCCN1CC#CCN1CCCC1`, the inhibition in experiment [3] was 17.7%; in experiment [17], -4% (inactive); in experiment [1], -3.4% (inactive). Also, the score in experiment [4] worked out at 1.21. The compound further had a rescue above control in experiment [5] of 3.59. Moreover, in experiment [6], the cytochrome c release ratio came out at 0.97. In addition, the inhibition of aggregation in [7] is 79.6%. In experiment [8], this compound came in with a glutamate uptake change of 5.01%. In experiment [9], this compound displayed an inclusion score of 1. Besides, the aggregation suppression score in [10] was 1.3. Besides, the period change in experiment [15] was 0.015 h (inactive). Further, the parasite load remaining in experiment [16] was 75.3% (inactive) and 41.2% (inactive). Also, the viability in experiment [16] is 88.4% and 99%. Moreover, the fluorescence ratio (interference) in experiment [18] is 0.9 (inactive). In addition, the remaining activity is 92.7% (inactive) in experiment [19] and 119% (inactive) in experiment [20]. For the same compound, the activity remaining in experiment [2] was 119% (inactive). The fold change in [12] (stronger effect = lower value) is 1.1 (inactive) and 0.966 (inactive) and 0.92 (inactive); in [12] (setting [26]), 0.937 and 0.652 and 1.46. Besides, the cell count was 11000 and 8640 and 10100 in experiment [12] (setting [27]); 10100 and 8940 and 11000 in experiment [12] (setting [28]). Besides, in experiment [21], the compound was classed as inactive. In addition, the z-score is -0.379 (inactive) in experiment [22] (MELAS cybrid survival, CellTiter-Glo 48 h, stronger effect = higher value); -0.277 in experiment [22] (Rieske KO mouse fibroblast survival, CellTiter-Glo 72 h); 0.355 (inactive) and 1.75 (inactive) and 0.67 (inactive) in experiment [23]. Besides, the luciferase signal in experiment [14] was 44 AU (inactive).
`Oc1c(Cl)c(Cl)c(Cl)c(Cl)c1Cl`: the inhibition in [1] is 4.09% (inactive). In addition, the red/green cell ratio (normalised) in experiment [11] was 0.88 (inactive). Also, the normalised cell number in experiment [11] (setting [24]) worked out at 1.25; in experiment [11] (setting [25]), 1.1. The luciferase signal in experiment [14] was 480 AU (active).
With `COC(=O)/C(C)=C\CC12OC(C)(C)C3CC(C=C4C(=O)c5c(OC)c6c(c(CC=C(C)C)c5OC431)OC(C)(CCC=C(C)C)C=C6)C2=O` (configuration not stated), the inhibition in experiment [1] is -0.84% (inactive). Besides, the activity remaining in experiment [2] is 98.7% (inactive).
On to `C/C=C(/C)C(=O)O[C@H]1CC[C@@]2(C)[C@@H]3CC[C@H]4[C@]5(O)C[C@H](O)[C@@]6(O)[C@@H](CN7C[C@@H](C)CC[C@H]7[C@@]6(C)O)[C@]5(O)C[C@@]42O[C@]13O`, for which the inhibition is -10.4% in experiment [3] and -10.1% (inactive) in experiment [1]. The compound further came in with a score in [4] of 1.23. The rescue above control in [5] was found to be 6.62. Besides, in [6], the cytochrome c release ratio was 0.66. For the same compound, the inhibition of aggregation in [7] was 73.8%. The same compound returned a glutamate uptake change in experiment [8] of 7.49%. The same compound showed an inclusion score in experiment [9] of 2. The compound further had an aggregation suppression score in experiment [10] of 1.05. Also, in experiment [11], the red/green cell ratio (normalised) was 0.76 (inactive). The values for the normalised cell number in experiment [11] (setting [24]) and in experiment [11] (setting [25]) were 1.31 and 1, respectively. In experiment [2], the activity remaining is 98.9% (inactive). For the same compound, the luciferase signal in experiment [14] was 96 AU (inactive) and 56 AU (inactive).

Source of the values: PubChem BioAssay.
